Screens as filed in PubChem.
Rows were chosen to be rich in hits. Some 10% of all compounds tested hit in one or more screens of this group.
GLS inhibitor = glutaminase GLS (human) inhibition; O94925; GLS enzymatic activity, qHTS titration; Potency, µM (top dose mostly 45.5 µM), without a hit: at the top dose activity change, negative = inhibition, actives largely listed as inhibitors; actives 0.21% (n = 410,000); note: % is set by controls: 0 for no effect and ±100 for the full control effect
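hKGA in 45 mM KH2PO4 (pH 8.2), 0.02% Tween-20 with compound, then 1mM L-Glutamine (stock as added) plus glutamate oxidase/HRP/Amplex red coupling mix. Fluorescence read initially and after 30 min at RT; signal change reflects glutamate formation.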
G9a block = G9a (human) methyltransferase inhibition | actives 8.8% (n = 350,000) | G9a H3K9 monomethylation, AlphaScreen, 2 h | Potency, µM (top dose mostly 102 µM), for the others: top-dose activity, negative = inhibition, usual class: inhibitors | Q96KQ7; note: % is set by controls: 0 for no effect and ±100 for the full control effect; nearly all actives have a fitted effect of over 75% in size
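AlphaScreen read-out: biotin-H3K9 peptide (500 nM) methylation by 20 nM enzyme with 20 uM SAM, 2 h at room temperature after 15 min compound preincubation; anti-monomethyl H3K9 antibody plus donor/acceptor beads, 10 min dark.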
HP1b binding inh = inhibitors of HP1-beta chromodomain binding to methylated histone tails. P83916. AlphaScreen HP1-beta / biotin-H3K9me3 peptide binding. Potency, µM (top dose mostly 114 µM), for the others: at the top dose activity change, negative = inhibition, most hits filed as inhibitors. actives 0.56% (n = 390,000). AID 540317; note: nearly all actives have a fitted effect of over 70% in size
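HP1-beta protein (50 nM final) preincubated 30 min at room temperature with biotinylated H3(1-18)K9me3 peptide (50 nM) in PBS pH 7.4, 0.01% Tween-20, then compound added for 30 min. AlphaScreen streptavidin donor/nickel chelate acceptor beads (10 ug/mL final), 30 min dark, luminescence read.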
BAZ2B inh = blocks human BAZ2B; Q9UIF8; AlphaScreen BAZ2B-H3K14Ac peptide displacement; Potency, µM (titrated, usually from 114 µM), inactives show at the top dose activity change, negative = inhibition, hits mostly inhibitors; actives 4.4% (n = 360,000); AID 504333; note: % is set by controls: 0 for no effect and ±100 for the full control effect; nearly all actives have a fitted effect of over 60% in size
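Complex of BAZ2B and biotin-H3K14Ac (50 nM apiece) forms over 30 min at RT, then faces library compounds up to 110 uM for another 30 min; AlphaScreen beads added, 20 min dark incubation, luminescence read.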
JMJD2A Tudor inh = JMJD2A Tudor domain (human) inhibition | O75164 | AlphaScreen JMJD2A-Tudor / H3K4me3 peptide binding | Potency, µM (top dose mostly 114 µM), for the others: top-dose activity change, negative = inhibition, actives largely listed as inhibitors | actives 4.4% (n = 390,000) | AID 504339; note: % is set by controls: 0 for no effect and ±100 for the full control effect; nearly all actives have a fitted effect of over 50% in size
Target sequence (O75164 whole entry, looked up, the tested form may be a part): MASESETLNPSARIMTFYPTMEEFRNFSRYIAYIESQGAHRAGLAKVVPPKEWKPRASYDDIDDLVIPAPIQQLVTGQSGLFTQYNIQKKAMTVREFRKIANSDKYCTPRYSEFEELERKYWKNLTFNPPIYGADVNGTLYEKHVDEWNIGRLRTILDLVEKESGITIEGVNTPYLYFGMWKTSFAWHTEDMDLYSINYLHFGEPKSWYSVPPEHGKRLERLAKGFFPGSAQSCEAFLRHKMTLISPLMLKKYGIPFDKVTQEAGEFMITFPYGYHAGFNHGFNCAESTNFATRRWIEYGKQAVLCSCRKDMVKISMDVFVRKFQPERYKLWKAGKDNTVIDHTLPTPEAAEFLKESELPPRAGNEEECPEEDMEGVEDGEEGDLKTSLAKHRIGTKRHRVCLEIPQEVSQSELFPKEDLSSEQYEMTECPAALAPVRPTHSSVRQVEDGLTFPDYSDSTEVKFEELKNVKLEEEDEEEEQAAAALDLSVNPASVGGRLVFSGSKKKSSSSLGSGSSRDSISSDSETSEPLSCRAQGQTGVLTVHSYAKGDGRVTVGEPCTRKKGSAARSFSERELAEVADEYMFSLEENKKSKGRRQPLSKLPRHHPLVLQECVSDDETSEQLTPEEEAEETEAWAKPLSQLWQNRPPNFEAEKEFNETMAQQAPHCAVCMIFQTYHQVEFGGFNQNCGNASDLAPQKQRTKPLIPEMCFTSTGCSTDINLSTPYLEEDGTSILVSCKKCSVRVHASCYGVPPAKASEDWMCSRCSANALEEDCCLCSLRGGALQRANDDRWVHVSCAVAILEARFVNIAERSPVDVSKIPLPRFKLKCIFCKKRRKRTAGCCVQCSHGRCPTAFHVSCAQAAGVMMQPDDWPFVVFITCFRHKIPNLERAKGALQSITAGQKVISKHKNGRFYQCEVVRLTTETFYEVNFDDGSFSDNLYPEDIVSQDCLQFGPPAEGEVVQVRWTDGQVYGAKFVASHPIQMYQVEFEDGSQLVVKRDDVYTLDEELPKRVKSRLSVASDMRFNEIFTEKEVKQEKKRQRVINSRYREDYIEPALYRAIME
The depositor's hits bear a star; ? = inconclusive; . = not tested or not shown; [ ] = another dose, or the depositor's remark. Calls come from the whole dose curve; as a rule, active = well fitted curve in the direction sought with a large enough effect; inconclusive = small, poorly fitted or top-dose-only effect, or another doubt; inactive = no such curve, though single readings can be large; an effect the other way counts as inactive or inconclusive. Potency is the fitted concentration of half-maximal effect.

SMILES	GLS inhibitor	G9a block	HP1b binding inh	BAZ2B inh	JMJD2A Tudor inh
CCOC(=O)c1[nH]c2ccc(OC)cc2c1NC(=O)OC	30%	9%[59 µM]	30%	0%	-9%
NC(=O)C1CCN(c2ncnc3c2c(-c2ccccc2)cn3-c2ccccc2)CC1	23%	50µM*	48%	?	?
CN1/C(=C\C(=O)COc2ccc3c(c2)OCO3)C(C)(C)c2ccccc21	4%	?	?	28µM*	?
O=C1Cc2cc(S(=O)(=O)N3CCN(c4ccc([N+](=O)[O-])cc4)CC3)ccc2N1	.	.	.	.	-31%
CN1c2ccccc2Sc2cc(N)ccc21	48%	1.1µM*	?	28µM*	32µM*
c1cn(CCCNc2ncnc3sc4c(c23)CCC4)cn1	1%	4%	11%	13%	-23%
COc1ccc(OC)c(NC(=O)C(=O)NNC(=O)COc2ccc(Br)cc2C)c1	-3%	.	27%	?	-20%
COc1cc(OC)c(C(=O)OCC(=O)c2cc(C)n(CC3CCCO3)c2C)cc1OC (stereo not given)	-4%	?	-5%	-34%	-22%
O=C1C2C3CCC(O3)C2C(=O)N1c1cc(OCC(F)F)cc([N+](=O)[O-])c1 (stereo not given)	0%	-47%	34%	7%	-17%
COc1ccc2nc(C)cc(SCC(=O)OC(C)C)c2c1	2%	31%	18%	-17%	-3%
CCCCc1c(O)n(-c2ccccc2)[nH]c1=O	.	11µM*	.	.	.
CCOC(=O)[C@H]1[C@H]2COc3ccc(Cl)cc3[C@@H]2N2C(=O)CN(C)C(=O)[C@@]12C	-6%	1%[0.501 µM]	28%	4%	-17%
Cc1cc(Cl)ccc1-n1c(-c2cccnc2)n[nH]c1=S	1%	10µM*	44%	4%	28µM*
CN1CCN(C2=CC3=CC(=C(C#N)C#N)CCC3CC2)CC1 (stereo not given)	-13%	?	1%	?	-21%
COc1ncc2nc(-c3cc(F)cc(F)c3)c(=O)n(-c3ccccc3)c2n1	.	13%[0.501 µM]	.	.	.
O=C(NCc1ccco1)c1ccc(CS(=O)Cc2cccc(Cl)c2)o1 (stereo not given)	-16%	10%	33%	-22%	-2%
C=CCN(CC=C)CCOc1ccccc1	1%	13µM*	-18%	56µM*	3.5µM*
COc1cc(S(=O)(=O)NCCc2c(C)[nH]c3ccc(C)cc23)ccc1Br	7%	?	?	?	50µM*
CC(=O)c1cnc(-c2ccccn2)s1	?	32µM*	-18%	-11%	-10%
CCCC1=Nc2cc(C(=O)N3CCN(c4ccccn4)CC3)ccc2Sc2ccc(C)cc21	-7%	16µM*	0%	?	?
CCC(C)Sc1cc(-c2nc3cc(C)ccn3c2NC2CCCCC2)ccc1OC (stereo not given)	-23%	.	-10%	.	50µM*
CN(Cc1ccccc1)C(=O)C1CCN(S(=O)(=O)c2cc([N+](=O)[O-])ccc2Cl)CC1	2%	?	13%	-7%	-26%
COc1cc(OC)c(OC)cc1CNCc1ccc2c(c1)OCO2	-12%	45µM*	8%	-29%	50µM*
O=C(c1ccco1)c1coc2c1cc(O)c1ccccc12	15%	40µM*	-2%	-21%	?
O=C(CN1CCN(Cc2ccccc2)CC1)NNC(=O)c1ccc(Cl)cc1	5%	50µM*	17%	13%	-6%
SMILES	GLS inhibitor	G9a block	HP1b binding inh	BAZ2B inh	JMJD2A Tudor inh
Oc1ccc(/C=N/Nc2cc(N3CCOCC3)nc(N3CCOCC3)n2)cc1O	-2%	?	?	?	56µM*
Cc1cc(/C([O-])=C(/C(=S)Nc2ccc(F)cc2)[n+]2ccccc2)c(C)n1-c1ccc(F)cc1	1%	?	.	45µM*	50µM*
O=C(CSc1nnc(Cn2c(=O)sc3ccccc32)n1-c1ccccc1)N1CCOCC1	3%	45µM*	42%	9%	5%
O=C(CCCN1C(=O)/C(=C/c2cccs2)SC1=S)Nc1cccc(C(=O)O)c1	17%	?	0%	-33%	-36%
NC(=O)CC(NC(=O)c1ccc(Br)cc1)c1ccc(NC2CCCCCCC2)c([N+](=O)[O-])c1 (stereo not given)	0%	79µM*	-16%	?	?
CC(C)(C)c1ccc(NC(=O)CNC2CCCc3ccccc32)cc1 (stereo not given)	5%	-13%	59%	1%	1%
COc1cc(C(=O)NNC(=S)NCc2ccco2)cc(OC)c1OC	-3%	56µM*	33%	-20%	2%
Cc1cc(/C([O-])=C(/C(=S)Nc2ccccc2)[n+]2ccccc2)c(C)n1-c1ccccc1	11%	50µM*	?	?	.
O=C(NCc1ccco1)/C(=C/c1ccc(C(F)(F)F)cc1)c1nc2ccccc2[nH]1	10%	16µM*	37%	-10%	-24%
Cc1ccc(N(Cc2cc3ccccc3[nH]c2=O)S(C)(=O)=O)cc1	0%	26%	13%	-8%	-4%
Cc1c(NC(=O)C(C)OC(=O)COc2cccc3c2OC(C)(C)C3)c(=O)n(-c2ccccc2)n1C (stereo not given)	-10%	-32%[12.7 µM]	26%	-5%	0%
Cn1cc([N+](=O)[O-])c(C(=O)Nc2ccc(-c3nc4ccccc4[nH]3)cc2)n1	28%	-9%[59 µM]	12%	?	56µM*
O=C(Nc1ccc(Cl)cc1F)C1CC(=O)N(Cc2ccco2)C1 (stereo not given)	2%	56µM*	22%	7%	-13%
COc1cccc(CN2CCc3ccc(NC(=O)CCc4ccc(C)cc4)cc3C2)c1O	11%	40µM*	11%	?	-24%
Cc1cc(C)nc(SCC(=O)c2ccc(O)cc2O)n1	6%	40µM*	63%	-5%	-12%
COC(=O)c1ccc(CSc2ncnc3c2oc2ccccc23)o1	1%	3%	18%	5%	-9%
C[C@H]1CC2[C@@H]3CCC4=CC(=O)C=C[C@]4(C)[C@@]3(F)[C@@H](O)C[C@]2(C)[C@@]1(O)C(=O)CO (stereo not given in full)	.	29%[12.7 µM]	.	.	.
CC1CN(C(=O)COC(=O)c2cc(S(N)(=O)=O)c(Cl)cc2Cl)CC(C)O1 (stereo not given)	7%	13%	42%	-15%	-2%
COc1ccc(OC)c(CCNC(=O)CN2C(=O)CCSc3ccccc32)c1	6%	2%	52%	-19%	-25%
CC1(C)Oc2ccc3ccc(=O)oc3c2/C(=C/N)C1=O	15%	-36%	-2%	-37%	-27%
CC(Sc1nncn1C)C(=O)Nc1ccc(S(N)(=O)=O)cc1 (stereo not given)	-1%	.	17%	-2%	-10%[11.4 µM]
Cc1ccc(S(=O)(=O)CCCS(=O)(=O)c2ccc(C)cc2)cc1	-1%	12%	21%	5%	8%
